PubChem BioAssay (Tox21)
Inconclusive results are not listed. Activity calls are given as the source filed them. Unless noted, calls come from the whole dose curve; as a rule, active = well fitted curve in the direction sought with a large enough effect in the repeat runs; inconclusive = weak or mixed curves; inactive = no such curve, though single readings can be large; an effect the other way counts as inactive or inconclusive.

Legend:
[1] = qHTS assay to identify small molecule agonists of the vitamin D receptor (VDR) signaling pathway - cell viability counter screen (AID 743224); note: series mostly up to about 63 µM; nearly all actives have a fitted effect of over 50% in size
Outline: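 VDR-bla cells were preincubated 4 h at 37C/5% CO2, then exposed to compounds for 16 h. After the 2 h room-temperature bla FRET read, CellTiter-Glo was added to the same wells and luminescence read after 30 min.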

[2] = qHTS assay to identify small molecule agonists of the NFkB signaling pathway (AID 1159509; active = well fitted curve in the direction sought with a large enough effect in the signal ratio in the repeat runs, not every such curve was filed as active; the % refers to the signal ratio; note: series mostly up to about 61 µM)
Outline: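 After overnight attachment, reporter cells received test compounds, DMSO or positive controls and were incubated 5 hr at 37 C. FRET substrate was then added for 1.5 hr at room temperature before dual-emission fluorescence reading.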

[3] = qHTS assay to identify small molecule agonists of the NFkB signaling pathway - cell viability counter screen (AID 1159515; calls by dose curve; note: series mostly up to about 61 µM; nearly all actives have a fitted effect of over 55% in size)
Outline: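 NFkB-bla ME-180 cells, 2,000/well, were plated overnight at 37 C, 5% CO2, then exposed to compounds in DMSO for 5 hr. After the bla FRET read, CellTiter-Glo was added to the same wells; luminescence was read after 30 min at room temperature.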

[4] = qHTS assay to identify small molecule agonists of the endoplasmic reticulum stress response signaling pathway (AID 1159516; active = well fitted activation curve with a large enough effect in the signal ratio in the repeat runs, not every such curve was filed as active; the % refers to the signal ratio)
Outline: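 CellSensor ESRE-bla HeLa cells, carrying a beta-lactamase reporter driven by the ER stress response element, were plated overnight and exposed to compounds for 5 hr at 37 C. Reporter activity was read as FRET substrate fluorescence after 2 hr at room temperature.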

[5] = qHTS assay to identify small molecule agonists of the endoplasmic reticulum stress response signaling pathway - cell viability counter screen (AID 1159517; calls by dose curve; note: series mostly up to about 61 µM; nearly all actives have a fitted effect of over 50% in size)
Outline: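 Counter-screen wells were identical to the reporter wells. Cells were plated at 1,500 per well and dosed for 5 hr, then read for luminescence 30 min after CellTiter-Glo addition.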

[6] = qHTS assay to identify small molecule antagonists of the retinoid-related orphan receptor gamma (ROR-gamma) signaling pathway - cell viability counter screen (AID 1159520); note: nearly all actives have a fitted effect of over 50% in size
Outline: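 Tet-on ROR gamma CHO cells were given compounds for 2 hr, then doxycycline hyclate at 1 uM final, and incubated 16 hr at 37 C. Viability was measured as ATP content by CellTiter-Glo luminescence.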

[7] = target: Nuclear receptor ROR-gamma (Homo sapiens) (UniProt P51449); assay: qHTS assay to identify small molecule antagonists of the retinoid-related orphan receptor gamma (ROR-gamma) signaling pathway (AID 1159521;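 note: CHO cells with doxycycline inducible ROR-gamma driving an RORE luciferase reporter; top concentration of the series differs between compounds; nearly all actives have a fitted effect of over 50% in size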)
Outline: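 CHO cells expressing RORγ under a TET-on promoter, luciferase under RORE control. Dox 1 uM final, 16 h; compounds added 2 h prior. Luminescence decrease measured.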

[8] = qHTS assay to identify small molecule agonists of the AP-1 signaling pathway - cell viability counter screen (AID 1159525; calls by dose curve; note: nearly all actives have a fitted effect of over 55% in size)
Outline: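 AP-1-bla ME-180 cells in Opti-MEM with 0.5% dialyzed FBS, compound exposure 5 h at 37 C in 15-point titration. Viability read in the same wells as ATP content by CellTiter-Glo luminescence, normalised to tetra-n-octylammonium bromide and DMSO controls.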

[9] = qHTS assay to identify small molecule agonists of the AP-1 signaling pathway (AID 1159526; calls by dose curve)
[10] = target: Retinoic acid receptor RXR-alpha (Homo sapiens) (UniProt P19793); assay: qHTS assay to identify small molecule agonists of the RXR signaling pathway (AID 1159527; calls by dose curve; note: nearly all actives have a fitted effect of over 35% in size)
Retinoic acid receptor RXR-alpha (Homo sapiens), sequence (P19793 whole entry, looked up): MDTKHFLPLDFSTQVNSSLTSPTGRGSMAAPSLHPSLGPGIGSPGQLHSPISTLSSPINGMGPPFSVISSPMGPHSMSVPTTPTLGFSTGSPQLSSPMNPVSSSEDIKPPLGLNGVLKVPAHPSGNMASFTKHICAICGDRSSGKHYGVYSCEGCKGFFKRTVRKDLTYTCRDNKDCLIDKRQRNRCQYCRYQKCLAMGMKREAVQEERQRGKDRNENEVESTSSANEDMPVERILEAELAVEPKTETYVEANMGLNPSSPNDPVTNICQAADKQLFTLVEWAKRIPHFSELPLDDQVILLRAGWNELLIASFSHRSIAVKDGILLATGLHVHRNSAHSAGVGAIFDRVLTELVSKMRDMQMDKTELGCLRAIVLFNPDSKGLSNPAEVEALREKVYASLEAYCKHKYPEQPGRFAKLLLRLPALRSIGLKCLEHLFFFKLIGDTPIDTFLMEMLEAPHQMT
Outline: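 Beta-lactamase reporter assay, agonist format. Engineered HEK 293T line, charcoal-stripped FBS at 2%, overnight (16 hr) exposure, fluorescence at 460 and 530 nm after 405 nm excitation.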

[11] = qHTS assay to identify small molecule agonists of the RXR signaling pathway - cell viability counter screen (AID 1159529)
Outline: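 Same-well viability check after the LiveBLAzer FRET read: CellTiter-Glo added, luminescence measured after 30 min at room temperature. Reporter HEK 293T cells had been treated with compounds for 16 hr following a 5 hr preincubation.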

[12] = qHTS assay to identify small molecule antagonists of the retinoid acid receptor (RAR) signaling pathway - cell viability counter screen (AID 1159551); note: nearly all actives have a fitted effect of over 35% in size
Outline: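 C3RL4 cells were seeded overnight at 37 C, then treated with compounds plus 1 uM (final) retinol for 6 h at 37 C. Viability was read as ATP by CellTiter-Glo luminescence after 30 min at room temperature.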

[13] = qHTS assay to identify small molecule antagonists of the retinoic acid receptor (RAR) signaling pathway (AID 1159552; note: nearly all actives have a fitted effect of over 50% in size)
Outline: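 Readout: luciferase luminescence, 30 min post-reagent at RT. Setup: C3RL4 RARE reporter cells, compounds plus retinol 1 uM final, 6 hr incubation at 37 C and 5% CO2.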

[14] = qHTS assay to identify small molecule antagonists of the vitamin D receptor (VDR) signaling pathway - cell viability counter screen (AID 743225); note: nearly all actives have a fitted effect of over 50% in size
Outline: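 Luminescent cell viability (CellTiter-Glo) in VDR-bla HEK 293T cells after 16 h compound exposure at 37C in the presence of 3 nM final 1-alpha,25-dihydroxy vitamin D3.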

[15] = qHTS assay to identify small molecule agonists of the retinoic acid receptor (RAR) signaling pathway (AID 1159553)
Outline: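 C3RL4 cells carrying a RARE luciferase reporter were plated overnight at 37 C, then exposed to compounds in DMSO for 6 hr at 37 C and 5% CO2. Luminescence was read 30 min after luciferase reagent addition at room temperature.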

[16] = qHTS assay to identify small molecule antagonists of the estrogen related receptor (ERR) signaling pathway - cell viability counter screen (AID 1224818);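 note: series mostly up to about 46 µM; viability measured after 17.5 h of compound exposure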
Outline: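 ERR reporter cells plated 6 h at 37 C/5% CO2, then compounds in DMSO pin-transferred and incubated 17.5 h at 37 C. Viability read as CellTiter-Fluor fluorescence after 30 min at 37 C.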

[17] = qHTS assay to identify small molecule antagonists of the estrogen related receptor (ERR) signaling pathway (AID 1224819)
Outline: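 ERR reporter cells were plated at 2,000 cells/well and left 6 h at 37 C/5% CO2 before pin-tool transfer of compounds in DMSO. After 18 h at 37 C, One-Glo was added and luminescence was read 30 min later at room temperature.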

[18] = qHTS assay to identify small molecule agonists of the estrogen related receptor (ERR) signaling pathway (AID 1224820)
Outline: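 Quantitative HTS of the LOPAC library used NTP ERR reporter cells treated 18 h at 37 C. Signal is luminescence after One-Glo addition and a 30 min room-temperature incubation.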

[19] = system: estrogen-related receptor alpha (ERRalpha) with PGC-1alpha coactivator, human; assay: qHTS assay to identify small molecule antagonists of the estrogen related receptor signaling pathway with the pleiotropic PPARgamma coactivator (PGC) (AID 1224821; calls by dose curve)
Outline: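 Quantitative HTS for antagonism: PGC/ERR cells received compounds after 6 h attachment and were incubated 18 h at 37 C, with luminescence (One-Glo) as the endpoint.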

[20] = qHTS assay to identify small molecule antagonists of the estrogen related receptor signaling pathway with the pleiotropic PPARgamma coactivator (PGC) cell viability counter screen (AID 1224822; note: series mostly up to about 46 µM)
Outline: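 PGC/ERR cells were seeded at 2,000 cells/well, rested 6 h at 37 C/5% CO2, then given compounds in DMSO by pin tool and incubated 17.5 h at 37 C. Viability came from CellTiter-Fluor fluorescence after 30 min.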

Measured: Potency

CCOC(=O)Nc1cccc(OC(=O)Nc2ccccc2)c1
not listed: [14] | [15] | [16] | [17] | [18] | [19] | [20]
inactive: all other assays above

CC[C@H](O)C(C[C@H](C)N(C)C)(c1ccccc1)c1ccccc1
not listed: [14] | [15] | [16] | [17] | [18] | [19] | [20]
inactive: all other assays above

CN(C)C(=O)Oc1cc(OC(=O)N(C)C)cc(C(O)CNC(C)(C)C)c1 (configuration not stated)
not listed: [16] | [17] | [18] | [19] | [20]
inactive: all other assays above

CCCCCCCC(=O)Cl
not listed: [16] | [17] | [18] | [19] | [20]
inactive: all other assays above

CCN1CCCC1CNC(=O)C(O)(c1ccccc1)c1ccccc1 (configuration not stated)
not listed: [16] | [17] | [18] | [19] | [20]
inactive: all other assays above

CCOC(=O)c1ncn2c1CN(C)C(=O)c1c(I)cccc1-2
not listed: [16] | [17] | [18] | [19] | [20]
inactive: all other assays above

CCCOc1nn(C(=O)NS(=O)(=O)c2ccccc2C(=O)OC)c(=O)n1C
not listed: [14] | [15] | [16] | [17] | [18] | [19] | [20]
inactive: all other assays above

CCOC(=O)CCl
not listed: [14] | [15] | [16] | [17] | [18] | [19] | [20]
inactive: all other assays above

C=CCC1(C(C)CC)C(=O)NC(=O)NC1=O (configuration not stated)
not listed: [14] | [15] | [16] | [17] | [18] | [19] | [20]
inactive: all other assays above

CCCN1CCC[C@@H]2Cc3nc(N)ncc3C[C@H]21
not listed: [1] | [15]
inactive: all other assays above

COc1cc(CC(C)N)cc(OC)c1OC (configuration not stated)
not listed: [16] | [17] | [18] | [19] | [20]
inactive: all other assays above

CCOP(=S)(OCC)Oc1ccc(Cl)cc1Cl
not listed: [14] | [15] | [16] | [17] | [18] | [19] | [20]
inactive: all other assays above

OCC(Cl)CCl (configuration not stated)
not listed: [1] | [16] | [17] | [18] | [19] | [20]
inactive: all other assays above

CCC(CC)(CNC(=O)CCCO)c1cccc(OC)c1
not listed: [16] | [17] | [18] | [19] | [20]
inactive: all other assays above

Cc1cc(OC(=O)N(C)C)nn1C(=O)N(C)C
not listed: [16] | [17] | [18] | [19] | [20]
inactive: all other assays above

N#CN
not listed: [1] | [16] | [17] | [18] | [19] | [20]
inactive: all other assays above

C[C@]12C=CC(=O)C=C1CC[C@@H]1[C@@H]2CC[C@@]2(C)[C@H]1CC[C@]2(C)O
not listed: [16] | [17] | [18] | [19] | [20]
inactive: all other assays above

CS(=O)(=O)Cl
not listed: [1] | [16] | [17] | [18] | [19] | [20]
inactive: all other assays above

O=S1(=O)OCCO1
not listed: [1] | [16] | [17] | [18] | [19] | [20]
inactive: all other assays above
